Source: PubChem
The list is not random: actives were taken first. Their share in the collection is about 21%.
Shiga toxin inh = Shiga toxin inhibition; 290,000 compounds, 9.2% hits; Vero cells, Shiga toxin protein synthesis inhibition reporter; AID 2315; inhibition, % at 38.7 µM; in the data active = inhibition mostly above about 28%, no sharp cut-off; inactive = mostly below about 43%; also: 0% is about no effect
Sm TGR inh = inhibitors of Schistosoma mansoni thioredoxin glutathione reductase; purified TGR, DTNB reduction, TNB absorbance 405 nm; 360,000 compounds, 3% hits; AID 485364; Potency, µM (titrated, usually from 114 µM), inactives show top-dose activity change, negative = inhibition, hits mostly inhibitors; also: potency is read from the fitted curve at half-maximal effect; % is scaled to controls: 0 for no effect and ±100 for the full control effect; nearly all actives have a fitted effect of over 60% in size
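Kinetic colorimetric format: TGR-catalysed, NADPH-driven DTNB reduction monitored via TNB absorbance. Enzyme dispensed at 20 nM; compound exposure 15 min at room temperature before reaction start.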
NS1 inh = inhibitors of influenza NS1 protein function; 270,000 compounds, 0.4% hits; AID 2326; Potency, µM (top dose mostly 46.1 µM), without a hit: at the highest dose activity, positive = more growth; calls by dose curve; also: potency is read from the fitted curve at half-maximal effect; actives are rising curves; nearly all actives have a fitted effect of over 50% in size
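Read-out: OD600 growth recovery of NS1-expressing budding yeast. Cells grown overnight at 30C in -URA glucose medium, washed, resuspended and diluted 1:100 in 2% galactose assay medium, pH 6.0. Same strain lacking NS1 served as positive control.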
CHX counter = counter-screen hit for Shiga toxin inhibitors, cycloheximide | 300,000 compounds, 12% hits | AID 2314 | cell reporter, cycloheximide protein synthesis inhibition counterscreen | max response, %; in the data active = max response mostly above about 13%, no sharp cut-off; inactive = mostly below about 14%; also: read at 38.3 µM for the half of the compounds with a filed dose; 0% is about no effect
Pf growth 96h = inhibits malaria parasite growth, 96 h; P. falciparum luciferase reporter growth, 96 h; Potency, µM (titrated, usually from 28.7 µM), inactives show at the highest dose activity change, negative = inhibition, hits mostly inhibitors; 320,000 compounds, 6.9% hits; also: potency is read from the fitted curve at half-maximal effect; % is scaled to controls: 0 for no effect and ±100 for the full control effect
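Parasite growth measured via integrated firefly luciferase reporter in P. falciparum. Infected erythrocytes at 2% hematocrit, 0.05% parasitemia final were treated 96 hours at 37 C under 5% CO2, and luminescence was read.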
Pf growth 48h = P. falciparum growth inhibition at 48 hours (one generation); 310,000 compounds, 5.9% hits; AID 504832; Potency, µM (doses to about 28.7 µM), for the others: top-dose activity change, negative = inhibition, most hits filed as inhibitors; P. falciparum luciferase growth in erythrocytes, 48 h; also: potency is read from the fitted curve at half-maximal effect; % is scaled to controls: 0 for no effect and ±100 for the full control effect
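Cell-based growth assay: transgenic P. falciparum expressing firefly luciferase, cultured in red cells within RPMI 1640 containing 0.5% w/v Albumax, 24 mM bicarbonate and gentamycin. A drop in luciferase activity indicates inhibition.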
* = called active by the depositor; ? = inconclusive; nt = no result given; [ ] = dose if it differs, or a comment. Unless noted, calls follow the shape of the dose curve; as a rule, active = well fitted curve in the direction sought with a large enough effect; inconclusive = small, poorly fitted or top-dose-only effect, or another doubt; inactive = no such curve, though single readings can be large; an effect the other way counts as inactive or inconclusive.

SMILES	Shiga toxin inh	Sm TGR inh	NS1 inh	CHX counter	Pf growth 96h	Pf growth 48h
O=C(Nc1ccc(Cl)cc1)c1ccc(-c2ccccn2)s1	72*	13%	5%	42*	11%	134%
CCOc1ccc(S(=O)(=O)N(CC(=O)Nc2ccc3c(c2)OCO3)c2ccccc2)cc1	nt	1%	nt	nt	nt	nt
CCOC(=O)c1c(CSc2ccc(C)cc2)n(C)c2cc(Br)c(O)c(CN(C)C)c12	-4	-11%	12%	1	10%	4.1µM*
Cc1onc(-c2ccccc2)c1C(=O)O/N=C(\N)c1ccc([N+](=O)[O-])o1	-3	?	-39%	4	12µM*	?
Cc1ccc(N=C/C(C(=O)C(F)(F)F)=C(\O)c2cccs2)cc1	16	3%	-31%	13	93%	262%
O=c1oc2ccccc2cc1-c1csc(NN=C2CCCC2)n1	15	-18%	14%	14*	?	21%
COc1ccc(C(=O)NCCC2=CCCCC2)cc1OC	75*	5%	-20%	46*	97%	nt
Cc1cc(C(=O)NNS(=O)(=O)c2cccc(Cl)c2)nn1C(C)(C)C	19	6%	0%	-2	23%	19%
O=C(NN=C1CCCCCCC1)c1ccc2ccccc2n1	27	-1%	nt	17*	?	0%
CCOc1cccc2sc(NC(=O)c3ccc(S(=O)(=O)N4CCc5ccccc54)cc3)nc12	nt	-1%	nt	nt	nt	nt
COc1ccc(CN(C)C(=O)CNC(=O)CNC(=O)c2ccc(Cl)cc2Cl)cc1F	35	-4%	2%	-2	?	-17%
COc1cccc2c1OC1(CCN(C(C)C)CC1)N1N=C(c3cccnc3)CC21 (centres undefined)	90*	9%	21%	53*	83%	65%
COc1ccc(NC(C)=O)cc1S(=O)(=O)Nc1ccc2c(c1)OCCO2	17	nt	-2%	24*	?	45%
Cc1cc(-c2ccccc2)nc2cc(C(=O)Nc3cc(C(F)(F)F)ccc3Cl)nn12	nt	0%	nt	nt	nt	nt
Fc1ccc(/C=N/Nc2nccnc2Cl)cc1	96*	-20%	-17%	40*	?	141%
COc1ccc(-c2nnc(-c3ccc(N)cc3)o2)cc1	62*	1%	-4%	44*	nt	25%
COc1ccc(NC(=O)CCCc2nc(-c3ccco3)no2)c(OC)c1	nt	2%	nt	nt	nt	nt
O=C(O)c1ccccc1NS(=O)(=O)c1cccc(-n2sc3ccccc3c2=O)c1	20	?	16%	13	?	?
S=C(NCCc1ccccc1)NCc1cccc(Cl)c1	23*	?	-6%	19	?	5%
Cc1c(Cl)c(=O)oc2cc(OC(C)C)ccc12	13	8%	1%	9	1%	?
COc1cc(Cl)c(C)cc1NC(=O)CSc1nc2ccccc2o1	5	-15%	5%	-3	10µM*	4%
NCCCn1c(C(=O)c2ccc(Cl)cc2)c2ccc(C(F)(F)F)cc2[n+]1[O-]	nt	-32%	nt	nt	?	9.3µM*
COc1ccc(C2C(C(=O)Nc3cccnc3)=C(C)Nc3nc(-c4cccs4)nn32)cc1OC (centres undefined)	-9	-8%	-5%	2	9%	6%
Cc1cccc(-c2noc(Cc3ccccc3)n2)c1	100*	8%	-12%	56*	82%	58%
N#C/C(=C\c1ccc([N+](=O)[O-])cc1)C(=O)Nc1ccccc1O	40	-27%	-14%	31*	?	-14%
SMILES	Shiga toxin inh	Sm TGR inh	NS1 inh	CHX counter	Pf growth 96h	Pf growth 48h
O=c1c2cc(N3CCOCC3)ccc2[nH]c(=S)n1CCCN1CCN(c2ccccc2F)CC1	0	-1%	-8%	0	-2%	19%
O=C(Nc1c(-c2ccccc2)nc2ccccn12)c1ccccc1	19	3%	-21%	5	-30%	?
Cc1ccc(NC(=S)NC(=O)c2sc3ccccc3c2Cl)c(C(=O)O)c1	33	nt	-3%	10	22%	11%
CN(CC(=O)O)c1ccc(S(=O)(=O)N2CCOCC2)cc1[N+](=O)[O-]	-11	-14%	5%	-2	95%	2.6µM*
CC(C)(C)OC(=O)N1CCC[C@H]1c1nnc(SCc2ccccc2Cl)o1	-13	0%	-56%	-1	?	?
COc1cc(CNc2ccc3[nH]c(=O)[nH]c3c2)ccc1OCc1ccccc1	18	-28%	19%	14	?	-5%
Cc1nc2nc(SCc3ccccc3)[nH]n2c(=O)c1C	30	5%	0%	1	-6%	?
CCN(CC)c1ccc(/C=C/C(=O)C2C(=O)C=C(C)OC2=O)cc1 (centres undefined)	100*	8.9µM*	nt	26*	2%	222%
O=C(NCCSc1ccc(Br)cc1)c1ccccc1	19	-7%	nt	6	?	?
O=Cc1sc(Nc2ccccc2)nc1Cl	25	1%	-30%	18*	3%	0%
Cn1ccnc1C(OC(=O)c1ccc(Cl)cc1)C(F)(F)F (centres undefined)	-9	-10%	1%	4	-3%	1%
Cc1ccc(-c2cc(NC(=O)COc3ccc(Cl)cc3C)on2)cc1	nt	3%	nt	nt	nt	nt
COc1cccc(OCCNC(=O)Nc2cc(F)c(F)cc2Cl)c1	-3	8%	nt	-4	3%	-15%[5.75 µM]
CCn1cc(/C=N\NC(=O)c2cc(-c3ccccc3OC)nc3ccccc23)c(C)n1	12	-3%	-24%	5	1.9µM*	1.7µM*
O=C(NC(=S)Nc1ccc(Cl)cn1)c1cccs1	99*	0%	-40%	63*	?	465%
Cc1ccc(NCCC(=O)c2cccs2)cc1C	58*	0%	1%	49*	20%	75%
Cc1nc(SCC(=O)NC(=O)NCc2ccccc2)nc(C)c1C	-12	11%	-10%	6	-3%	nt
O=C(CCC(=O)c1cccs1)Nc1ccc(N2CCCCC2)cc1	86*	-31%	nt	45*	-12%	103%
CCOC(=O)c1oc2ccccc2c1NC(=O)CN1CCN(C)CC1	17	-5%	4%	-3	nt	-16%
COc1ccc(N2CCN(C(=O)c3ccc(CS(=O)(=O)c4ccccc4C)o3)CC2)cc1	-5	-23%	-21%	0	10µM*	13%
COc1ccc(NC(=O)CN2CCN(S(=O)(=O)c3cccs3)CC2)cc1Cl	nt	-9%	nt	nt	12µM*	?
O=C(NC1(O)C(=O)c2ccccc2C1=O)c1c(Cl)cccc1Cl	-6	-12%	-51%	-4	33%	2.9µM*
COC(=O)c1c(NC(=O)CS(=O)(=O)c2ccccc2)sc(C)c1C	nt	0%	nt	nt	?	?
CCCC(=O)Nc1ccc(NC(=O)c2cccs2)cn1	98*	-11%	-7%	19*	nt	55%
O=C(Nc1nnc(-c2ccco2)o1)c1ccc(S(=O)(=O)N2CCCC2)cc1	30	-4%	nt	7	?	12µM*
